Bioassay records: PubChem, Center for Chemical Genomics, University of Michigan
The entries come from a sample that favours hits as a whole.
Dicer inh: human Dicer pre-microRNA cleavage inhibition. z-score at 25 µM. 6% of 47,000 active. Q9UPY3. cat-ELCCA pre-miR-21 Dicer processing, chemiluminescence; stronger effect = higher value; in the data active = z-score above about 3, passing the limit was not always enough;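 also: plate controls were vehicle for no effect and no enzyme for full effect; higher signal means more uncleaved substrate so more Dicer inhibition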
Target sequence (Q9UPY3 whole entry, looked up): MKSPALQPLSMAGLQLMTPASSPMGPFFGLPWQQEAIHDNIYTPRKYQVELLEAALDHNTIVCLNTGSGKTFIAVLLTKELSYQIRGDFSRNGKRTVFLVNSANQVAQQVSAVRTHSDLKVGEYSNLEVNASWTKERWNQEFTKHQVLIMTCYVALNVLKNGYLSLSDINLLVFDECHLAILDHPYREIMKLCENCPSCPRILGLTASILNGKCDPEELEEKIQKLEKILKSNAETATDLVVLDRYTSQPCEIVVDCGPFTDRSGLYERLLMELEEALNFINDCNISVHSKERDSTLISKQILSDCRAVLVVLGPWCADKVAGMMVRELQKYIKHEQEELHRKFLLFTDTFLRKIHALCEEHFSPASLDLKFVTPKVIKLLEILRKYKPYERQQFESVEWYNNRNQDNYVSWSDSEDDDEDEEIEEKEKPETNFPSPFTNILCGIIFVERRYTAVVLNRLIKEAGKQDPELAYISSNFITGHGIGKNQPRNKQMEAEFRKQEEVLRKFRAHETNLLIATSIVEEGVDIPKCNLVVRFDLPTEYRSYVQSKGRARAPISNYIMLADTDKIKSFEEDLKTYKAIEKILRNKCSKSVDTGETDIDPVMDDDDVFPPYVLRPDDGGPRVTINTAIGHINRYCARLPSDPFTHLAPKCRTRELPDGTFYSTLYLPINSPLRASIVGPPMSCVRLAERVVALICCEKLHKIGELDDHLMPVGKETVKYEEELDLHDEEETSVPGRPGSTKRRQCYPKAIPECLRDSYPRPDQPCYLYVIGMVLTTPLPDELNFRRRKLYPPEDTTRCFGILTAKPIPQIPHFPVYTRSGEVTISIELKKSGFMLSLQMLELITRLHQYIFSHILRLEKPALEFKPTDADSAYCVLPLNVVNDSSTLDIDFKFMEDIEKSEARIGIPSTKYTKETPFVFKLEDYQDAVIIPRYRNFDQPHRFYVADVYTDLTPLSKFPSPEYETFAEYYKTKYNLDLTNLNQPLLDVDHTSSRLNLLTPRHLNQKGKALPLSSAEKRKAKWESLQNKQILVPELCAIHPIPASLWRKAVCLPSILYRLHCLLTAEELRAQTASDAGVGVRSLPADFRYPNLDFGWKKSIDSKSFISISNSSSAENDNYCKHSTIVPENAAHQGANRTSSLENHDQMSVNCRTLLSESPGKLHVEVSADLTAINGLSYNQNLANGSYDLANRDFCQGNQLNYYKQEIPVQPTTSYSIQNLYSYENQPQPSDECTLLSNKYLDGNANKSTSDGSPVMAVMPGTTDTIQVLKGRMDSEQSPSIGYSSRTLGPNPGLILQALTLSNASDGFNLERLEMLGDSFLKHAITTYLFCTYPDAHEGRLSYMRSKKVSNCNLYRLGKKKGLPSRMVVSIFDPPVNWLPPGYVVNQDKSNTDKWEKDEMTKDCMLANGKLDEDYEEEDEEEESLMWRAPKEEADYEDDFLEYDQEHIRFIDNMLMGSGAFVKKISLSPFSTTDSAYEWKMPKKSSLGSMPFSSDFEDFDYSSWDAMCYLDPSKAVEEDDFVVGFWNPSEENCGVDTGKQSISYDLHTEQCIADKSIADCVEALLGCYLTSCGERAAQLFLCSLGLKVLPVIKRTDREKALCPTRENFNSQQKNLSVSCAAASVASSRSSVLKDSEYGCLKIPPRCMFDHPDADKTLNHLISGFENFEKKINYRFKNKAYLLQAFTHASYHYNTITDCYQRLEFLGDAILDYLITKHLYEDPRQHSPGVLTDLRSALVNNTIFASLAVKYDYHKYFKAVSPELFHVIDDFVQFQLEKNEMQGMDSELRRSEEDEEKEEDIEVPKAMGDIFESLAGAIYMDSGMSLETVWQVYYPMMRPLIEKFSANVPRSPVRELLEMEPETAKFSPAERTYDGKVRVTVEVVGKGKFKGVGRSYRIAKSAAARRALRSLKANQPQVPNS
Numbers without * were called inactive.

Screening CCc1ccc(C2C3=C(CCCC3=O)Nc3c2c(=O)n(C)c(=O)n3C)cc1 (stereo unspecified) returned Dicer inh 2.5.
For CCC1(c2cccc(OC(=O)Nc3ccc(OC(F)(F)F)cc3)c2)CCCCN(C)C1=O (stereo unspecified) the results were Dicer inh 3.8*.
`O=C(O)CC1(CC(=O)N2CCC(n3cccc3)CC2)CCCC1` gave Dicer inh -0.64.
Screening COc1ccc(-c2nc(-c3ccc(Cl)cc3)no2)cc1 returned Dicer inh 4.2*.
For COc1ccc(Br)cc1CN1CCN(Cc2ccc3c(c2)OCO3)CC1 the results were Dicer inh 0.98.
For Cc1cc(C)nc(N2CCN(C(=O)CSc3nc4ccccc4nc3N3CCCCC3)CC2)n1 the results were Dicer inh 2.6.
`CCCCCCC#Cc1cncc(C(=O)NN)c1` gave Dicer inh 0.76.
Screening Cc1ccc(C(Nc2cccc(C)n2)c2ccc3cccnc3c2O)cc1 (stereo unspecified) returned Dicer inh 17*.
Screening CCOC(=O)c1oc2cc(O)c(CC)cc2c(=O)c1-c1ccc2c(c1)OCCO2 returned Dicer inh 4.5*.
CCCOC(=O)Cn1nnc2sc3c(c2c1=O)CCCC3 was read as Dicer inh 1.9.
Screening O=C1C2C3C=CC(CC3)C2C(=O)N1c1cccc(Cl)c1 (stereo unspecified) returned Dicer inh 3.3*.
Screening Cn1ccnc1SCC(=O)c1ccc(Cl)cc1 returned Dicer inh 0.03.
`CC(C)Cc1ccc(C(C)/C(N)=N/O)cc1` (stereo unspecified) gave Dicer inh -0.66.
For CC1=C(C(=O)OCCc2ccccc2)C(c2cccnc2)C2=C(CCCC2=O)N1 (stereo unspecified) the results were Dicer inh 0.89.
For CCOC(=O)c1noc(-c2cccc([N+](=O)[O-])c2)c1C#N the results were Dicer inh 0.15.
CS(=O)(=O)N1CCCc2ccccc21 was read as Dicer inh -0.37.
CSc1ccc(C(Nc2ccccn2)c2ccc3ccc(C)nc3c2O)cc1 (stereo unspecified) was read as Dicer inh -0.44.
O=c1[nH]c(SCCO)nc2c1cnn2-c1ccc(F)cc1 was read as Dicer inh 1.3.
Screening CC(=O)C(C)(CCC(=O)O)CCC(=O)O returned Dicer inh -0.03.
C/C=C(\C)c1nnc(NCC(C)(C)C)s1 was read as Dicer inh 0.2.
For CC1(C)CC(=O)C2=C(C1)Nc1cc3c(cc1C2c1ccc(F)cc1)OCO3 (stereo unspecified) the results were Dicer inh 1.8.
For CNS(=O)(=O)c1ccc2c(c1)Cc1cc(S(=O)(=O)NC)ccc1-2 the results were Dicer inh 0.52.
Screening CNC(=O)NC(=S)NC(=O)c1ccc(C)cc1 returned Dicer inh -0.94.
`Cc1ccc(CN2C(=O)C(O)(c3c[nH]c4ccccc34)c3cc(Br)ccc32)c(C)c1` (stereo unspecified) gave Dicer inh 2.
Screening O=C1CC(CSc2nnnn2-c2ccccc2)=NN1c1nc2ccccc2[nH]1 returned Dicer inh -2.3.
For Cn1nc(-c2ccccc2)c(C#N)c1S(C)(=O)=O the results were Dicer inh 3.2*.
C#CCOc1ccc(C2C3=C(CC(C)(C)CC3=O)NC3=C2C(=O)CC(C)(C)C3)cc1 was read as Dicer inh -1.7.
For CC(=O)OCc1c(C)c(C)c(C)c(C)c1C the results were Dicer inh 1.7.
Cc1[nH]nc2c1C1=C(C(=O)CC(C)(C)C1)C(c1ccc(N(C)C)cc1)N2 (stereo unspecified) was read as Dicer inh 2.2.
For COc1cccc(CNc2cnc3ccccc3c2)c1O the results were Dicer inh 4.5*.
For CC[n+]1c(C)n(-c2ccccc2)c2ccccc21 the results were Dicer inh 10*.
Cc1ccc(C)c(S(=O)(=O)N(C(=O)c2ccncc2)c2ccc3oc(=O)sc3c2)c1 was read as Dicer inh -1.7.
For O=C(OCCN(C1=NS(=O)(=O)c2ccccc21)c1ccccc1)c1cccs1 the results were Dicer inh 0.97.
For CCS(=O)(=O)Nc1cc2c(C(=O)O)c(C)n(S(=O)(=O)CC)c2cc1OC the results were Dicer inh -2.
`CCOc1ccc(S(=O)(=O)N2CCSC2c2ccc(OC)c(OC)c2)cc1` (stereo unspecified) gave Dicer inh 3.3*.
Screening COc1ccc(-c2nnc3c4cnn(-c5ccccc5)c4ncn23)cc1 returned Dicer inh 0.08.
`CCc1ccc(C(=O)CC2(O)C(=O)Nc3ccc(C)cc32)cc1` (stereo unspecified) gave Dicer inh -0.53.
For Nc1ccc2nc(-c3cccnc3)[nH]c2c1 the results were Dicer inh 0.6.
For CC(C)n1c2ccccc2c2ccccc21 the results were Dicer inh 0.68.
`Cc1ccc(S(=O)(=O)Nc2cc(Cl)c3oc(=O)sc3c2)cc1` gave Dicer inh 11*.
For O=C1CC(Nc2ccccc2)C=C1Nc1ccccc1 (stereo unspecified) the results were Dicer inh -0.09.
For CC(C)c1ccc(N(CCc2ccccn2)S(=O)(=O)c2ccc(Cl)cc2)cc1 the results were Dicer inh -0.96.
`CCN1C(=O)C2(/C(=C(/O)c3ccc4c(c3)CC(C)O4)C(=O)C(=O)N2CCCOC)c2ccccc21` (stereo unspecified) gave Dicer inh 2.9.
O=c1cc(O)c2cccc3c2n1CCC3 was read as Dicer inh -0.63.
`CCOC(=O)C(=CNc1cc(C(C)(C)C)nn1C)C(=O)OCC` gave Dicer inh -1.3.
CCOC(=O)c1c(CN(C)C)n(C)c2cc(Br)c(O)c(CN(C)C)c12 was read as Dicer inh 1.9.
COc1ccc(C2CC(C(F)(F)F)n3ncc(C(=O)O)c3N2)cc1OC (stereo unspecified) was read as Dicer inh 0.76.
For O=C(Nc1ccccc1Oc1ccc(Cl)cc1Cl)c1cc(Cl)sc1Cl the results were Dicer inh -0.24.
Screening CCOC(=O)c1sc2sc(C(=O)OCC)c(-c3ccco3)c2c1N returned Dicer inh -2.1.
`CCOc1ccc(NC2CC(=O)N(c3ccc(OC)cc3OC)C2=O)cc1` (stereo unspecified) gave Dicer inh -1.9.
Screening Cn1cnc([N+](=O)[O-])c1NC1Cc2ccccc2C1 returned Dicer inh -0.87.
`O=C(Nc1csc(C(F)(F)F)c1-c1ccccc1)c1ccco1` gave Dicer inh 4.4*.
`N#CC(=Nc1ccc(C2CCCCC2)cc1)C1=C(O)c2ccccc2C1=O` gave Dicer inh 1.7.
O=C1CCOc2cc3c(cc21)C(=O)CCO3 was read as Dicer inh 3.6*.
COC(=O)CCCCCCCC(=O)Nc1cc(C)on1 was read as Dicer inh -0.52.
Screening Cc1ccc(SCc2c(Cl)sc3ccccc23)cc1 returned Dicer inh 0.15.
CCCCc1c(O)nc(SC)[nH]c1=O was read as Dicer inh -0.23.
Screening COC(=O)C1=NOC2C(=O)N(c3ccc(F)cc3)C(=O)C12 (stereo unspecified) returned Dicer inh 1.5.
Screening CN(CCOC(=O)c1ccco1)C(C)(C)C returned Dicer inh 3.4*.
